The structures appear in SMILES notation. For some of these results: Entries with a potency or affinity are not part of this list.

Holding throughout (design): scale not given: direction of the effect not stated beside the values
Test [1] concerns the target Protein translocase subunit SecA (Escherichia coli (strain K12)) (UniProt P10408). Description: Assay to Identify E. coli SecA ATPase Inhibitors. The test is classed as functional. Conditions: 30 µM.
Test [2] deals with T1, Ubiquitin-activating enzyme e1, putative (Leishmania donovani (strain BPK282A1)) (UniProt E9BSI1).
T1 sequence (whole entry): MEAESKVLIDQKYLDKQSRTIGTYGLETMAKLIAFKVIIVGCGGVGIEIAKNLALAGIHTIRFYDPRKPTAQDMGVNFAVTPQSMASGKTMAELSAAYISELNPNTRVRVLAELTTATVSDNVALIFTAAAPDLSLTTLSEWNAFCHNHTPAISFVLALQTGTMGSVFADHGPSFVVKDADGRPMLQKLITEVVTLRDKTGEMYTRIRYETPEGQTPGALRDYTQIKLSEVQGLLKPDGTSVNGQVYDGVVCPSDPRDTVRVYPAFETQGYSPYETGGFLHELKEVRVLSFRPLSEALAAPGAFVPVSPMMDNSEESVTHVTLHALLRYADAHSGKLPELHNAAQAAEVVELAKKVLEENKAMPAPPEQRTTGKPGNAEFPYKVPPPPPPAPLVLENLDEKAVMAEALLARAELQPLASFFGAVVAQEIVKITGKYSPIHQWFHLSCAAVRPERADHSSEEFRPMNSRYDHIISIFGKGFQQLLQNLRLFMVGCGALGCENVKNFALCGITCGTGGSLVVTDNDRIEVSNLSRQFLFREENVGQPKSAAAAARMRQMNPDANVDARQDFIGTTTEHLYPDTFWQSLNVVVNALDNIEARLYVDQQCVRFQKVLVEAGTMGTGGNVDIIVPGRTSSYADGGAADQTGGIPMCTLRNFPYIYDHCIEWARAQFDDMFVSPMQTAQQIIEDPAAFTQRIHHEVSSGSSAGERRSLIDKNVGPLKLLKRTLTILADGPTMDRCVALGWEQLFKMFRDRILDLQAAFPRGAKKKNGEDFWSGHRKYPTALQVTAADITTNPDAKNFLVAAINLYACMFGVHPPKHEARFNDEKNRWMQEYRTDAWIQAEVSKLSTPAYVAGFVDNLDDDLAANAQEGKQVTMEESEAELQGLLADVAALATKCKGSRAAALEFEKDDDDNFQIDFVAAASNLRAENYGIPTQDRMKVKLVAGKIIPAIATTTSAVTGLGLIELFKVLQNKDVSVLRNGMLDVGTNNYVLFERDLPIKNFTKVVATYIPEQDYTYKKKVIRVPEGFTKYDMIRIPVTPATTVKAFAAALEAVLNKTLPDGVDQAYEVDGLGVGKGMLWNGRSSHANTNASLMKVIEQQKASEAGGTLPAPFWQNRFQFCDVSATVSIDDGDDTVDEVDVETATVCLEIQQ
Nature of the test: Leishmania donovani Ubiquitin Activating Enzyme (LdE1). Format: functional. Conditions: 30 µM.

For test [3], the target named is AMP-activated protein kinase, AMPK (Homo sapiens) (UniProt P54646+O43741+P54619+Q9UGJ0+Q9Y478+Q13131+Q9UGI9). Nature of the test: AMP-dependent Kinase enzyme assay. An in vitro enzyme assay that detects ADP turnover that is directly proportional to AMPK activity. This uses naive AMPK that is activated during the assay with MK-8722. Conditions: 30 µM. Format: functional.

Test [4] addresses Sialic acid-binding Ig-like lectin 9 (Homo sapiens) (UniProt Q9Y336). Nature of the test: Hs-Siglec9 ALPHAscreen SOP 20170721. The settings on record: 10 µM. In general terms: Alpha assays give light when donor and acceptor beads are brought close together.
The next test relates to Trypanosoma cruzi. Description: Trypanosoma cruzi phosphomannomutase and mannose-1-phosphate guanylyltransferase assay. Format: functional. The settings on record: 10 µM.
The target in test [5] is T2, Arginase-2, mitochondrial (Homo sapiens) (UniProt P78540).
T2 sequence (whole entry): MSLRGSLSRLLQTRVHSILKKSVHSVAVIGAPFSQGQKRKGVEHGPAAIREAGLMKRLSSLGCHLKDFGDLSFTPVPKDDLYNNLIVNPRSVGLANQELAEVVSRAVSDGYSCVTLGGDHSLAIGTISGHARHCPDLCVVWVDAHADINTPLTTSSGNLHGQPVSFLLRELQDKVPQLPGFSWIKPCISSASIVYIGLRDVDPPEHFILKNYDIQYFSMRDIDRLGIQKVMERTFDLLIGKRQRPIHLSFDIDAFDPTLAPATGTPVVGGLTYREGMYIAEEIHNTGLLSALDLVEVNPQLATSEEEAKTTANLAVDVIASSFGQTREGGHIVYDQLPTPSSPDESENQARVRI
Description: in vitro enzyme assay to detect the production of urea directly proportional to the activity of Arginase II. Also: in the data most compounds retested in dose-response had high values. Conditions: 33.3 µM. Format: functional.

In test [6] the target is T3, Proteasome subunit beta (Trypanosoma cruzi) (UniProt O96673).
T3 sequence (whole entry): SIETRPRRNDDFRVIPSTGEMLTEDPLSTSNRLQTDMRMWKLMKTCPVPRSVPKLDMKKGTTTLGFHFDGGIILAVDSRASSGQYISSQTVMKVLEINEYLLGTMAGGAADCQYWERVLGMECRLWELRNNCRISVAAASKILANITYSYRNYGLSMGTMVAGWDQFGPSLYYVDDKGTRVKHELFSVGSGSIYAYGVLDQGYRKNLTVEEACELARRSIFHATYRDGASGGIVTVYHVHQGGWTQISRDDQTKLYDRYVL
Description: Trypanosoma cruzi proteasome chymotrypsin-like activity (TcProtChymo) assay. Also: in the data most compounds retested in dose-response had high values. The test is classed as functional. The settings on record: 9.37 µM.

The species named for a further test is Homo sapiens. Nature of the test: To identify inhibition of the IFN signalling (Jak-Stat) pathway via expression of an eGFP reporter gene under the control of an IFN-stimulated response element (ISRE) containing MxA promoter. The test is classed as functional. Conditions: 30 µM. Background: In a reporter assay the amount or activity of a reporter protein is the signal.

The target of test [7] is T4, Tyrosyl-tRNA synthetase, putative (Trypanosoma cruzi (strain CL Brener)) (UniProt Q4DSP6).
T4 sequence (whole entry): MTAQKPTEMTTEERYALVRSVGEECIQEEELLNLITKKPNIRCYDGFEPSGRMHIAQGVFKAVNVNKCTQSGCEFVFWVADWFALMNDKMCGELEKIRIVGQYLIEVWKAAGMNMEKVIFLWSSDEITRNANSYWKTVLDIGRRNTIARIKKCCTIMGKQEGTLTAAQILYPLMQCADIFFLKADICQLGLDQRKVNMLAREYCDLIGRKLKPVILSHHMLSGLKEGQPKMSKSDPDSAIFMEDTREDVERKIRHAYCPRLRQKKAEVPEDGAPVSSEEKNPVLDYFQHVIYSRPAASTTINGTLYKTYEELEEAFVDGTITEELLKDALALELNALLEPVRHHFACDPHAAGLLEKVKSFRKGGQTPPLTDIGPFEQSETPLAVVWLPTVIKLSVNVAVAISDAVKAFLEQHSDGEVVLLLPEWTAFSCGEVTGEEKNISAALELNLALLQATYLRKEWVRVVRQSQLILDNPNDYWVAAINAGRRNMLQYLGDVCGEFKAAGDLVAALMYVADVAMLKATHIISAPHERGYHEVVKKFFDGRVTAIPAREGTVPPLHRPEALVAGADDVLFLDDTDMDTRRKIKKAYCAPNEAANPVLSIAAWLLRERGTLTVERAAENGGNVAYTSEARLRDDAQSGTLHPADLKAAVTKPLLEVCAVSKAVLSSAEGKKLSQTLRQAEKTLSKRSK
Nature of the test: Trypanosoma cruzi tyrosyl tRNA synthetase (TcYRS) _High Tyrosine SOP. Also: in the data most compounds retested in dose-response had high values. Format: functional. The settings on record: 30 µM.

Test [8] addresses T4, Tyrosyl-tRNA synthetase, putative (Trypanosoma cruzi (strain CL Brener)). Nature of the test: Trypanosoma cruzi tyrosyl tRNA synthetase (TcYRS) SOP. The test is classed as functional. The settings on record: 30 µM.
For test [9], the target named is Chromo domain-containing protein 1 (Saccharomyces cerevisiae (strain ATCC 204508 / S288c) (Baker's yeast)) (UniProt P32657). Nature of the test: ScCHD-1 Enzyme Inhibition Assay. Also: in the data most compounds retested in dose-response had high values. The test is classed as functional. The settings on record: 30 µM.
Chain of Chromo domain-containing protein 1 (Saccharomyces cerevisiae (strain ATCC 204508 / S288c) (Baker's yeast)) (P32657 whole entry, the tested form may be a part): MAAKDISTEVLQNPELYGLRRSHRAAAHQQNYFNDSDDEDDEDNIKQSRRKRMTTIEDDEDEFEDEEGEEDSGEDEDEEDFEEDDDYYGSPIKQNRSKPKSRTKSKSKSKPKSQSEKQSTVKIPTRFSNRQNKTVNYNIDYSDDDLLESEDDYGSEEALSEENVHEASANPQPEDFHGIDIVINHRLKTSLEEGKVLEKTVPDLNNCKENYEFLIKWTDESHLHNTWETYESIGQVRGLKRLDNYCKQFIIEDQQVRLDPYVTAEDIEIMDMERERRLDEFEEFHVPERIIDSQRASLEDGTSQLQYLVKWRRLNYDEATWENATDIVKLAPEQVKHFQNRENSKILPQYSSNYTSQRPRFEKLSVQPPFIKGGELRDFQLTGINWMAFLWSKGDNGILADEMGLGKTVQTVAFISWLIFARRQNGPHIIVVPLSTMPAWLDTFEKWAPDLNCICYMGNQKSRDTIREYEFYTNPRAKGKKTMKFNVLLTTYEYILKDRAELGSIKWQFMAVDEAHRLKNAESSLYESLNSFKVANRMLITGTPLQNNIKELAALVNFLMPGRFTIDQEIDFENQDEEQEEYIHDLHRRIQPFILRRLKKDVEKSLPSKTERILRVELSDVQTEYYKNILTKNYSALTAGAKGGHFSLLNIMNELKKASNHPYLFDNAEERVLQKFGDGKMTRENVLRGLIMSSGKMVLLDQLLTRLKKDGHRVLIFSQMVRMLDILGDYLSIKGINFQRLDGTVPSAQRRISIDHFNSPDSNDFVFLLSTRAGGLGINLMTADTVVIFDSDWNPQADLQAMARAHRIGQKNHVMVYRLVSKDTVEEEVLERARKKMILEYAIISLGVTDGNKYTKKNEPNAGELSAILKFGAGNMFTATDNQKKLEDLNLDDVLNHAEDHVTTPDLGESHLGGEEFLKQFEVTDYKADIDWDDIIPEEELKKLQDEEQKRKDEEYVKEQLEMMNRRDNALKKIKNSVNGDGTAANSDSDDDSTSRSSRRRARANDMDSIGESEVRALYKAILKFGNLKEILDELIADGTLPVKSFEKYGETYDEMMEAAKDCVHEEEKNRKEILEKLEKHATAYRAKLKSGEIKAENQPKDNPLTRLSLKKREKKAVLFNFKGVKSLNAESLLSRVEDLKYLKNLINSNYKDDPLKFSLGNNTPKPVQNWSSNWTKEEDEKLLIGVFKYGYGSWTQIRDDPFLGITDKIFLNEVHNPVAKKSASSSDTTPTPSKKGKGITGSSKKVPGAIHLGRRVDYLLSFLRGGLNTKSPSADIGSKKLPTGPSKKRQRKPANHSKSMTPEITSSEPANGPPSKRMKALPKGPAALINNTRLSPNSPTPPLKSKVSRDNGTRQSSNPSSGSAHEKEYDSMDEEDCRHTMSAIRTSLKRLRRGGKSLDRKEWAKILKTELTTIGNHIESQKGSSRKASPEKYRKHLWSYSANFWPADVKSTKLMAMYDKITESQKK

Chain of Sialic acid-binding Ig-like lectin 9 (Homo sapiens) (Q9Y336 whole entry): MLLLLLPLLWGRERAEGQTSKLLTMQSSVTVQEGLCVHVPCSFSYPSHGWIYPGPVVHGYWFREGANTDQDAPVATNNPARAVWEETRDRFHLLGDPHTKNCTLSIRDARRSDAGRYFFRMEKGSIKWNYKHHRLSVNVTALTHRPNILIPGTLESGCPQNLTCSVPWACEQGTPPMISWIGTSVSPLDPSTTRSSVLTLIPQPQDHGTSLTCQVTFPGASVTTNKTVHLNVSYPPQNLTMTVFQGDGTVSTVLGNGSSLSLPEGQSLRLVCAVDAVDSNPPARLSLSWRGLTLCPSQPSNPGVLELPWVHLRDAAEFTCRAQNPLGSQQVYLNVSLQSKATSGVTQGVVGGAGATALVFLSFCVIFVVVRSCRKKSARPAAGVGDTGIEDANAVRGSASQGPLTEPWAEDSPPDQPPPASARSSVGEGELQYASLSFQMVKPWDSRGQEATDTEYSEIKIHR
Chain of Protein translocase subunit SecA (Escherichia coli (strain K12)) (P10408 whole entry): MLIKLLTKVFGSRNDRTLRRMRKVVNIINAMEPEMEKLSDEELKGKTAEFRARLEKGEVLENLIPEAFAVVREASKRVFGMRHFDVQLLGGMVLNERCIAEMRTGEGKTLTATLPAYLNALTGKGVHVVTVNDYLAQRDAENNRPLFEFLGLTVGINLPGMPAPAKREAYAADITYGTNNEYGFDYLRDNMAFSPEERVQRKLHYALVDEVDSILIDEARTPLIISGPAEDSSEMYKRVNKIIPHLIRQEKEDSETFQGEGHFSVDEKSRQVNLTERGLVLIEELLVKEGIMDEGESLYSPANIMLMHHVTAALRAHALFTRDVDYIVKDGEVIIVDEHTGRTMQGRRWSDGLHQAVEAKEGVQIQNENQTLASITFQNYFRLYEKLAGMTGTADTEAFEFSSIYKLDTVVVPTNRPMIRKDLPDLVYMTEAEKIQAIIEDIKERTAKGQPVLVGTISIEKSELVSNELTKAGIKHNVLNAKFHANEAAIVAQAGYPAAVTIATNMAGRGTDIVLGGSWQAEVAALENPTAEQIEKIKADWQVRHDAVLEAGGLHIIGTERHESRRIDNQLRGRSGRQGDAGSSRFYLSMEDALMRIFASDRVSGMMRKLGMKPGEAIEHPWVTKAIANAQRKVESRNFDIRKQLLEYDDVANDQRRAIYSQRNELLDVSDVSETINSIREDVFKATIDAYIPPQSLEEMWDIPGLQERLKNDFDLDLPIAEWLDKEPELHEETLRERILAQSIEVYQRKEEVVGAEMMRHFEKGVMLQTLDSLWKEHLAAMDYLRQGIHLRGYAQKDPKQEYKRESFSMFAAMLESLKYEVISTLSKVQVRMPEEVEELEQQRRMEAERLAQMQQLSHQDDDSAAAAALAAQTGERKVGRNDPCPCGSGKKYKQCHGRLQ

Take `c1cncc(COCc2nnc3n2CCN(Cc2ccsc2)C3)c1`: the Percent Effect in [1] was -1.63%; in test [2], 13%; in test [3], 2.4%; in test [4], 6.44%; in the test with Trypanosoma cruzi, -2.26%; in test [5], -23.4%. In addition, the Percent Effect in [6] was 19.6%; in the test listed under Homo sapiens, 25%; in test [7] it was 3.23%; in test [8], 8.64%; in [9] it was -2.81%.
For `O=C(NCCN1CCOCC1)c1cc(-c2ccc3c(c2)CCO3)n[nH]1`, the Percent Effect in test [1] is -4.45%; in [2], 9.33%; in [3] it was 3.38%; in test [4] it was -3.18%; in the test on Trypanosoma cruzi, 1.57%; in test [5] it was -5.11%. In addition, the Percent Effect in [6] was 1.48%; in the test listed under Homo sapiens it was -12.9%; in test [7] it was 5.29%; in test [8], 7.69%; in test [9], -6.47%.
With `CCN(Cc1nc(C(C)C)no1)Cc1cccs1`, the Percent Effect was -3.02% in [1]; 7.79% in test [2]; -1.84% in test [3]; 6.48% in [4]; 5.8% with Trypanosoma cruzi; 1.38% in test [5]. For the same compound, the Percent Effect is 12% in test [6]; 6.22% in the test listed under Homo sapiens; 1.07% in [7]; -1.24% in test [8]; -5.13% in test [9].
`CC(C)CC(=O)N1CC[C@@H]2[C@H](CC1)N(S(C)(=O)=O)CCS2(=O)=O`: the Percent Effect in test [1] is -4.61%; in test [2], 18.9%; in [3] it was -5.46%; in test [4], -1.46%; with Trypanosoma cruzi, 5.66%; in [5], 25.8%. Further, the Percent Effect was 14.1% in test [6]; 6.42% in the test listed under Homo sapiens; 5.94% in test [7]; 13.4% in test [8]; -6.08% in test [9].
Turning to `Cc1ccc(C(=O)N2CCCC(NC(=O)C(C)C)C2)c(O)c1` (stereo unspecified), the Percent Effect is -4.49% in test [1]; 16.2% in test [2]; -12.8% in test [3]; 11.8% in [4]; 3.87% with Trypanosoma cruzi; -4.41% in test [5]. Further, the Percent Effect was 11.9% in test [6]; 6.82% in the test listed under Homo sapiens; 8.37% in test [7]; 25.9% in test [8]; -10.5% in test [9].
Take `O=C1CC2(CCN(CCO)CC2)CN1Cc1cc(F)cc(F)c1`: the Percent Effect in test [1] was -3.75%; in [2] it was 6.94%; in test [3], -9.77%; in test [4], 27.6%; in the test on Trypanosoma cruzi it was 4.18%; in test [5] it was 13.7%. The Percent Effect in test [6] was 11.2%; in the test listed under Homo sapiens, -13.2%; in [7], 2.1%; in test [8], 10.3%; in test [9] it was -9.52%.
In the case of `O=C(CN(Cc1ccccc1)CC1CCOCC1)NC(=O)NC1CC1`, the Percent Effect is -9.18% in test [1]; 0% in test [2]; 0.0982% in test [3]; -1.54% in test [4]; -4.96% in the test on Trypanosoma cruzi; -4.39% in test [5]. Moreover, the Percent Effect is 3% in [6]; -3.5% in the test listed under Homo sapiens; 1.04% in test [7]; -3.7% in test [8]; 1.29% in test [9].
For the compound `COCCNS(=O)(=O)c1ccc2c(c1)CCN(C(=O)c1cncn1C)C2`, the Percent Effect in [1] is -1.62%; in [2] it was 6.94%; in test [3] it was -17.1%; in [4], 2.73%; with Trypanosoma cruzi, -1.46%; in test [5], 6.62%. Moreover, the Percent Effect in test [6] is 22.1%; in the test filed under Homo sapiens it was 6.15%; in test [7] it was 7.37%; in test [8] it was 10.3%; in test [9], -2.12%.
For the compound `CC1CCCN(CCNC(=O)c2cncnc2C(C)C)C1` (stereo unspecified), the Percent Effect in [1] is -2.89%; in test [2], 6.94%; in test [3] it was -1.93%; in test [4], -5.17%; in the test with Trypanosoma cruzi, -4.96%; in test [5] it was 0.442%. Further, the Percent Effect in [6] is 8.25%; in the test listed under Homo sapiens, -15.9%; in test [7] it was 4.21%; in test [8], 12.8%; in [9], -3.15%.
Take `Cc1cc(CN(C)Cc2cc3c(cc2OC(F)F)OCO3)on1`: the Percent Effect in test [1] was -6.72%; in [2] it was 2.7%; in test [3], 1.74%; in [4] it was -1.22%; in the test with Trypanosoma cruzi, -0.684%; in test [5], 3.23%. Further, the Percent Effect was 5.24% in test [6]; -2.07% in the test listed under Homo sapiens; 0% in test [7]; 1.24% in [8]; -2.37% in test [9].
Consider `Cc1cccc(-n2cc(C(=O)N3CCCC(n4ccnc4)C3)nn2)c1` (stereo unspecified), for which the Percent Effect in test [1] was -3.01%; in test [2], 15.6%; in test [3], 7.1%; in [4], -13.5%; in the test with Trypanosoma cruzi, -5.58%; in test [5], -3.16%. The Percent Effect in test [6] is 14.6%; in the test filed under Homo sapiens it was 21.7%; in test [7], 1.91%; in test [8], 11.8%; in test [9], -17.4%.

The values above are taken from ChEMBL document CHEMBL3988442, “University of Dundee, Small-Polar-MMV Screening Library” (2021).
